{"source": "PubChem BioAssay AID1220", "about": "(Sanford-Burnham Center for Chemical Genomics, 2008)", "note": "In all, about 190,000 compounds went through this assay and about 1,300 (0.68%) were called active. Cut-off read from the data, not from the text of the source: active = inhibition above about 50%; inactive = the rest. For the sample, actives were picked, then their nearest neighbours and some compounds at random.", "data": [{"target": "Mannose-6-phosphate isomerase (Homo sapiens) (UniProt P34949)", "sequence (P34949 whole entry, looked up)": "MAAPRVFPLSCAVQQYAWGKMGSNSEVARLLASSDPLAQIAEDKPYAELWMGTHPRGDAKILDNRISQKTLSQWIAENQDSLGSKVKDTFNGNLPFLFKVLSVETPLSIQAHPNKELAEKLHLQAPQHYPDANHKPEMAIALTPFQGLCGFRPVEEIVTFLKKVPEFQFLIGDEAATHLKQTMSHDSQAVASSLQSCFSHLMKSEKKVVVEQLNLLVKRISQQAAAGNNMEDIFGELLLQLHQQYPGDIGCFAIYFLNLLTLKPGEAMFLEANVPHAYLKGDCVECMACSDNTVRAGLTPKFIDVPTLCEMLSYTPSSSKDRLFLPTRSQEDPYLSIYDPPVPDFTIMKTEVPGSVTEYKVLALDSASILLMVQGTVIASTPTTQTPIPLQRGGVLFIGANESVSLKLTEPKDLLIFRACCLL", "assay": "MPI inhibition at elevated mannose 6-phosphate – biochemical, fluorescence intensity, high mannose 6-phosphate, primary screen (AID 1220)", "settings": "recombinant PMI enzyme, coupled fluorescence intensity; at 20 µM; active compounds read high", "values": [{"smiles": "COc1ccc2nc(N3CCC(O)CC3)c(C#N)cc2c1", "inhibition": "51.2% (active)"}, {"smiles": "CCCc1nc(N)c(C#N)c(-c2cccnc2)c1CC", "inhibition": "9.6% (inactive)"}, {"smiles": "CCOC(=O)c1sc2ncnc(N3CCN(CC)CC3)c2c1C", "inhibition": "-2.6% (inactive)"}, {"smiles": "COc1ccc(NC(=S)Nc2cccc(Cl)c2)cc1OC", "inhibition": "61.4% (active)"}, {"smiles": "O=C(Nc1cc(S(=O)(=O)N2CCOCC2)ccc1N1CCOCC1)c1ccc(S(=O)(=O)N2CCCCC2)cc1", "inhibition": "-10.7% (inactive)"}, {"smiles": "CCOC(=O)C1=C(N)N2C(=O)C(C)SC2=C(C(=O)OC)C1c1cccc(OC)c1", "note": "(stereo not given)", "inhibition": "2.8% (inactive)"}, {"smiles": "CSCCNC(=O)c1ccc(OC2CCN(CCc3ccccc3)CC2)cc1", "inhibition": "-9.3% (inactive)"}, {"smiles": "COc1ccccc1NC(C)=O", "inhibition": "9.5% (inactive)"}, {"smiles": "COCCn1c(N)c(C(=O)NCC2CCCO2)c2nc3ccccc3nc21", "note": "(stereo not given)", "inhibition": "71.5% (active)"}, {"smiles": "CCn1ncc(NC(=S)NCCc2ccccc2)c1C(N)=O", "inhibition": "5.4% (inactive)"}, {"smiles": "CCOC(=O)c1c(C)oc2cc(Br)c(OC(=O)N3CCOCC3)cc12", "inhibition": "11.1% (inactive)"}, {"smiles": "CCOC(=O)C1CCCN(C(=S)NC2CCCCC2)C1", "note": "(stereo not given)", "inhibition": "2.4% (inactive)"}, {"smiles": "CC(C)(C)NCC(=O)N/N=C/c1ccc(OCc2ccccc2)cc1", "inhibition": "-4.4% (inactive)"}, {"smiles": "CCN1CCN(C(C(=O)NC2CCCC2)c2cc3c(cc2[N+](=O)[O-])OCO3)CC1", "note": "(stereo not given)", "inhibition": "46.2% (inactive)"}, {"smiles": "COC(=O)c1cccc([N+](=O)[O-])c1CN1CCCC(C(N)=O)C1", "note": "(stereo not given)", "inhibition": "-6.5% (inactive)"}, {"smiles": "CC(Sc1nncn1C)C(=O)Nc1nnc(-c2ccccc2)s1", "note": "(stereo not given)", "inhibition": "6% (inactive)"}, {"smiles": "O=C(O)C1=C[C@@H](c2ccccc2)C[C@@H](OCc2ccc(CO)cc2)O1", "inhibition": "-9.3% (inactive)"}, {"smiles": "COc1ccc(C(=O)CCNc2ccc(C)c(Cl)c2)cc1", "inhibition": "0.5% (inactive)"}, {"smiles": "Cc1ccc(S(=O)(=O)N2CCC(C(=O)NCCCN3CCCCCC3)CC2)cc1", "inhibition": "-3.9% (inactive)"}, {"smiles": "Cc1occc1C(=O)N/N=C/c1cnn(C)c1C", "inhibition": "64% (active)"}, {"smiles": "CCOc1cc(N2CCOCC2)c(OCC)cc1NC(=O)CN1CCCC(C)C1", "note": "(stereo not given)", "inhibition": "30.5% (inactive)"}, {"smiles": "COc1cc(-c2nnc(SCC(=O)OC3CCCCC3)o2)cc(OC)c1OC", "inhibition": "5.5% (inactive)"}, {"smiles": "O=C(O)CNC(=O)CC1S/C(=N/N=C2/NC(=O)CS2)NC1=O", "note": "(stereo not given)", "inhibition": "29.5% (inactive)"}, {"smiles": "CN(C)C=Nc1ccc2nn(-c3ccccc3)nc2c1", "inhibition": "60.2% (active)"}, {"smiles": "CC(=O)N1CC(c2ccccc2)C(c2ccc(Cl)cc2)=N1", "note": "(stereo not given)", "inhibition": "11.8% (inactive)"}, {"smiles": "Cn1c2c(c(=O)n(C)c1=O)[C@@H]1c3c(ccc4ccccc34)OC[C@@H]1CO2", "inhibition": "-2.5% (inactive)"}, {"smiles": "CC1=CC(C)(C)Nc2ccc(OC(=O)c3ccco3)cc21", "inhibition": "52% (active)"}, {"smiles": "O=C(O)CCCN1C(=O)/C(=C\\c2ccco2)SC1=S", "inhibition": "60.3% (active)"}, {"smiles": "Cc1nc2sccn2c1-c1csc(NCc2ccccc2)n1", "inhibition": "34.1% (inactive)"}, {"smiles": "Cc1ccc(OCCOc2cccc3ccc(C)nc23)c([N+](=O)[O-])c1", "inhibition": "55% (active)"}, {"smiles": "CCCC1C2CN(C(C)C)CC=C2C(C#N)=C(N)C1(C#N)C#N", "note": "(stereo not given)", "inhibition": "60.7% (active)"}, {"smiles": "COc1ccc2c(c1)CCC1C2=NN(/C(C)=C\\C(C)=O)C1c1ccc(F)cc1", "note": "(stereo not given)", "inhibition": "54.4% (active)"}, {"smiles": "COC(=O)c1c(O)c2c([nH]c1=O)CCCC2", "inhibition": "-0.6% (inactive)"}, {"smiles": "COc1cc(-c2nc3ccccn3c2/N=C/c2cc(OC)c(O)cc2Cl)ccc1O", "inhibition": "41.9% (inactive)"}, {"smiles": "O=C(C1CCCCN1S(=O)(=O)c1ccccc1)N1CCN(Cc2ccccc2)CC1", "note": "(stereo not given)", "inhibition": "-3.3% (inactive)"}, {"smiles": "O=C(O)/C=C/C(=O)Nc1ccc2nccnc2c1", "inhibition": "56.2% (active)"}, {"smiles": "CCOC(=O)c1c(-c2ccco2)csc1NC(=O)CSc1nnc(N)s1", "inhibition": "9.8% (inactive)"}, {"smiles": "Cc1nc2c([N+](=O)[O-])c(C)c(C)cc2[nH]1", "inhibition": "4.2% (inactive)"}, {"smiles": "CCOC(=O)C1=C(CSc2nc(CC)c(C)cc2C#N)OC(N)=C(C#N)C1c1ccccc1", "note": "(stereo not given)", "inhibition": "11.9% (inactive)"}, {"smiles": "COc1ccc(NC2SC(=O)N(CC(=O)O)C2=O)cc1", "note": "(stereo not given)", "inhibition": "12.1% (inactive)"}, {"smiles": "C=CCNC(=S)Nc1ccc2nsnc2c1", "inhibition": "9.9% (inactive)"}, {"smiles": "Cc1c(C(=O)OC2CCCC2)[nH]c2c1C(=O)CC(c1ccco1)C2", "note": "(stereo not given)", "inhibition": "23.1% (inactive)"}, {"smiles": "C=CCOc1c(Cl)cc(CNc2ccc3[nH]c(=O)[nH]c3c2)cc1OC", "inhibition": "35% (inactive)"}, {"smiles": "O=C(c1ccc2c3c(cccc13)CC2)C1CCCN(Cc2cccnc2)C1", "note": "(stereo not given)", "inhibition": "11.4% (inactive)"}, {"smiles": "Cc1ccc(-n2nc(C(=O)O)c3ccccc3c2=O)cc1C", "inhibition": "-1.7% (inactive)"}, {"smiles": "Cc1nc(NC(=O)CSc2nnnn2Cc2ccccc2)sc1C", "inhibition": "5.5% (inactive)"}, {"smiles": "Cn1nc(-c2ccc(Cl)cc2)nc2c(=O)n(C)c(=O)nc1-2", "inhibition": "10.6% (inactive)"}, {"smiles": "O=C(O)C/C=C(\\NC(=O)OCc1ccccc1)C(=O)OCc1ccccc1", "inhibition": "-163% (inactive)"}, {"smiles": "CCN(c1ccccc1)S(=O)(=O)c1ccc(Cl)c(NC(=O)COC(=O)C2CC2C)c1", "note": "(stereo not given)", "inhibition": "6.5% (inactive)"}, {"smiles": "COc1ccc(/C=N/Nc2nccnc2Cl)cc1", "inhibition": "-6.9% (inactive)"}]}]}
